{"source": "PubChem BioAssay (NCATS)", "note": "Inconclusive results are not listed. The source made the active and inactive calls. Calls follow the shape of the dose curve; as a rule, active = well fitted cell-killing curve with a large enough effect; inconclusive = small, poorly fitted or top-dose-only effect, or effect the other way; inactive = no such curve, though single readings can be large or run the other way. Potency is read from the fitted curve at half-maximal effect.", "data": [{"test": "Quantitative High-Throughput drug screen in 47 multiple myeloma cell lines against the NCATS MIPE library collection: OCIMY7_PLB cell viability assay (AID 1918987); also: nearly all actives have a fitted effect of over 65% in size", "settings": "OCI-MY7 myeloma viability, CellTiter-Glo ATP, 48 h; viability (% of DMSO): at 45.8 µM (top of the series)", "from_the_text": "PI: Beverly A. Mock Ph.D.\nLaboratory of Cancer Biology and Genetics,\nCenter for Cancer Research, National Cancer Institute,\nNational Institute of Health, Bethesda, Maryland\nDrug resistance and disease progression are common in multiple myeloma (MM) patients, underscoring the need for new therapeutic combinations. […] We hypothesized that effective combinations would reduce MYC expression and enhance p16 activity. […] These preclinical data identify potentially useful drug combinations for evaluation in drug-resistant MM and reveal potential mechanisms of combined drug sensitivity.\nDescribed herein is the primary MIPE qHTS used to cherrypick compounds. Validated compounds were then further tested for potential synergistic activiy.\n[1] Peat TJ, Gaikwad SM, Dubois W, Gyabaah-Kessie N, Zhang S, Gorjifard S, Phyo Z, Andres M, Hughitt VK, Simpson RM, Miller MA, Girvin AT, Taylor A, Williams D, D'Antonio N, Zhang Y, Rajagopalan A, Flietner E, Wilson K, Zhang X, Shinn P, Klumpp-Thomas C, McKnight C, Itkin Z, Chen L, Kazandijian D, Zhang J, Michalowski AM, Simmons JK, Keats J, Thomas CJ, Mock BA. Drug combinations identified by high-throughput screening promote cell cycle transition and upregulate Smad pathways in myeloma. Cancer Lett. 2023 Aug 1;568:216284. doi: 10.1016/j.canlet.2023.216284. Epub 2023 Jun 24. PMID: 37356470; PMCID: PMC10408729.\nSEQUENCE No. (e.g., 1, 2, 3, etc.); […] (e.g., Cells, Incubation, Reagent, etc.); VALUE and DESCRIPTION.\n1; Cells; 5 uL; white, solid bottom 1536-well Greiner assay plate.\n2; Compounds; 23 nL; Kalypsis pin tool (Wako USA) equipped with a 1536-well pin head to transfer to the assay plates.\n3; Incubation; 48 hours; 37C incubation.\n4; Reagent;5uL; CellTiter Glo (Promega).\n5; Detector; 425V; Luminescence; Viewlux PerkinElmer.\nNOTES (numbers refer to Sequence numbers above)\n1. The cell-based screening methods employed in this study were like those previously published. Briefly, the corresponding myeloma cell lines were screened in 1,536-well plates with 500 cells, 5-uL per well for inhibition of cell viability (assessed by measuring ATP levels with CellTiterGlo).\n2. NCATS MIPE 4.0 library of approved and investigational drugs were added using the Kalypsis pin tool. Wells treated with DMSO only for 100% viability and media only for 0% viability were used as controls.\n3. The assay plates were covered and incubated for 48 hours in a 37C, 5% CO2 incubator with controlled humidity.\n4. After 48 hours, CellTilter-GloTM luminescent substrate mix (Promega) reagent was added to the assay plate and plates we incubated for 5 min at room temperature.\n5. Signal was measured as median relative luminescence units on a ViewLux (PerkinElmer) multiplate reader.\n[1] Heske CM, Davis MI, Baumgart JT, Wilson K, Gormally MV, Chen L, Zhang X, Ceribelli M, Duveau DY, Guha R, Ferrer M, Arnaldez FI, Ji J, Tran HL, Zhang Y, Mendoza A, Helman LJ, Thomas CJ. Matrix Screen Identifies Synergistic Combination of PARP Inhibitors and Nicotinamide Phosphoribosyltransferase (NAMPT) Inhibitors in Ewing Sarcoma. Clin Cancer Res. 2017 Dec 1;23(23):7301-7311. doi: 10.1158/1078-0432.CCR-17-1121. Epub 2017 Sep 12. PMID: 28899971; PMCID: PMC6636827.", "values": [{"smiles": "CO[C@H]1C=CO[C@@]2(C)Oc3c(C)c(O)c4c(O)c(c(C=NN5CCN(C)CC5)c(O)c4c3C2=O)NC(=O)C(C)=CC=C[C@H](C)[C@H](O)[C@@H](C)[C@@H](O)[C@@H](C)[C@H](OC(C)=O)[C@H]1C", "viability (% of DMSO)": "115% [at 15.3 µM] (inactive)"}, {"smiles": "Cc1cccc(-c2[nH]c(C(C)(C)C)nc2-c2ccc3c(c2)OCO3)n1", "Potency": "9.35 µM (active)"}, {"smiles": "O=C(CC12CC3CC(CC(C3)C1)C2)Nc1cccc2nc(NCCNCCO)ccc12", "Potency": "0.743 µM (active)"}, {"smiles": "O=C(NC[C@H](O)CO)c1ccncc1Nc1ccc(I)cc1F", "Potency": "0.209 µM (active)"}, {"smiles": "O=C(c1ccc(C=Cc2n[nH]c3ccccc23)cc1)N1CCNCC1", "Potency": "0.662 µM (active)"}, {"smiles": "COc1ccc2cc1Oc1ccc(cc1)C[C@H]1c3cc(c(OC)cc3CCN1C)Oc1c(OC)c(OC)cc3c1[C@H](C2)N(C)CC3", "Potency": "16.6 µM (active)"}, {"smiles": "CC(=O)O[C@]1(C(C)=O)CC[C@H]2[C@@H]3C=C(Cl)C4=CC(=O)[C@@H]5C[C@H]5[C@]4(C)[C@@H]3CC[C@@]21C", "Potency": "9.35 µM (active)"}, {"smiles": "O=C1CCCC(=O)C1C(=O)c1ccc(C(F)(F)F)cc1[N+](=O)[O-]", "viability (% of DMSO)": "83% (inactive)"}, {"smiles": "C[C@@H](NC(=O)c1ncnc(N)c1Cl)c1ncc(C(=O)Nc2cc(C(F)(F)F)c(Cl)cn2)s1", "Potency": "7.43 µM (active)"}, {"smiles": "O=C1NC(=O)C(c2cnc3ccccn23)=C1c1cn2c3c(cccc13)CN(C(=O)N1CCOCC1)CC2", "Potency": "0.0743 µM (active)"}, {"smiles": "CON(C)C(=O)N1N=C(c2cc(F)ccc2F)S[C@]1(CCCN)c1ccccc1", "viability (% of DMSO)": "63.3% (inactive)"}, {"smiles": "C=C1[C@H](n2cnc3c(=O)[nH]c(N)nc32)C[C@H](O)[C@H]1CO", "Potency": "1.18 µM (active)"}, {"smiles": "CC1=C[C@@H]2[C@@H]([C@@H](O)C[C@@]3(C)[C@H]2C[C@@H](C)[C@]3(O)C(=O)CO)[C@@]2(C)Cc3cnn(-c4ccccc4)c3C=C12", "Potency": "9.35 µM (active)"}, {"smiles": "CC[C@H](C)n1cc(C)c2c(C(=O)NCc3c(C)cc(C)[nH]c3=O)cc(-c3ccc(N4CCNCC4)nc3)cc21", "Potency": "23.5 µM (active)"}, {"smiles": "Cc1ccc(NC(=O)Nc2cc(C(F)(F)F)ccc2F)cc1Nc1ccc2c(c1)NC(=O)C2=Cc1ccc[nH]1", "Potency": "2.96 µM (active)"}, {"smiles": "CCNC(=O)Nc1ccc(Oc2ncnc(N)c2C=NOC)cc1Cl", "Potency": "2.64 µM (active)"}, {"smiles": "CN1CC(=O)NC1=NC(=O)Nc1cccc(Cl)c1", "Potency": "13.2 µM (active)"}, {"smiles": "Cc1ccccc1C(C(=O)NC1CCCCC1)N(C(=O)CNc1ccc(C#N)cc1)c1cccc(F)c1", "note": "(stereo not given)", "viability (% of DMSO)": "147% (inactive)"}, {"smiles": "Cc1ccc2c(=O)c3cccc(CC(=O)O)c3oc2c1C", "Potency": "26.4 µM (active)"}, {"smiles": "Nc1ccc(-c2ccc3ncc4ccc(=O)n(-c5cccc(C(F)(F)F)c5)c4c3c2)cn1", "Potency": "0.0209 µM (active)"}, {"smiles": "Cc1ccccc1-n1c(Cn2nc(-c3cccc(O)c3)c3c(N)ncnc32)nc2cccc(C)c2c1=O", "Potency": "2.96 µM (active)"}, {"smiles": "CCOC(=O)[C@@H](N)CCC(=O)N[C@@H](CSCc1ccccc1)C(=O)N[C@@H](C(=O)OCC)c1ccccc1", "Potency": "23.5 µM (active)"}, {"smiles": "C=CC[N+]1([C@H]2C[C@H]3[C@@H]4CC[C@H]5C[C@H](O)[C@@H](N6CCOCC6)C[C@]5(C)[C@@H]4CC[C@]3(C)[C@H]2OC(C)=O)CCCC1", "viability (% of DMSO)": "214% (inactive)"}, {"smiles": "CC(C)C[C@@H](C(=O)N[C@H](C(=O)OC1CCCC1)c1ccccc1)[C@H](O)C(=O)NO", "Potency": "14.8 µM (active)"}, {"smiles": "C[C@@H]1O[C@@H](O[C@H]2CC[C@@]3(C)[C@H](CC[C@@H]4[C@H]3C[C@@H](O)[C@]3(C)[C@@H](C5=CC(=O)OC5)CC[C@]43O)C2)C[C@H](O)[C@@H]1O[C@H]1C[C@H](O)[C@H](O[C@H]2C[C@H](O)[C@@H](O)[C@@H](C)O2)[C@H](C)O1", "note": "(stereo in doubt)", "Potency": "0.152 µM (active)"}, {"smiles": "Cn1cc(-c2ccc3nnc(Sc4ccc5ncccc5c4)n3n2)cn1", "viability (% of DMSO)": "169% (inactive)"}, {"smiles": "O[C@@H](COc1cccc2ncccc12)CN1CCN(C2c3ccccc3[C@@H]3[C@H](c4ccccc42)C3(F)F)CC1", "note": "(stereo not given in full)", "Potency": "7.43 µM (active)"}, {"smiles": "CC1(C)CC(=O)c2c(C(F)(F)F)nn(-c3ccc(C(N)=O)c(NC4CCC(O)CC4)c3)c2C1", "note": "(stereo not given)", "Potency": "0.0662 µM (active)"}, {"smiles": "CN(C)c1ccc(-c2nc3ncc(Cl)c(N4CCN(CC(=O)Nc5nccs5)CC4)c3[nH]2)cc1", "Potency": "1.66 µM (active)"}, {"smiles": "C=CCc1cccc(C=NNC(=O)CN2CCN(Cc3ccccc3)CC2)c1O", "Potency": "14.8 µM (active)"}, {"smiles": "CCc1cccc(CC)c1NC(=O)N1Cc2[nH]nc(NC(=O)c3ccc(N4CCN(C)CC4)cc3)c2C1", "Potency": "10.5 µM (active)"}, {"smiles": "C[C@@H](N)c1ccc(C(=O)Nc2ccnc3[nH]ccc23)cc1", "Potency": "14.8 µM (active)"}, {"smiles": "O=c1[nH]c(=O)n([C@H]2C[C@@H](O)[C@@H](CO)O2)cc1C(F)(F)F", "Potency": "7.43 µM (active)"}, {"smiles": "O=C(O)c1nc(=O)[nH]c(=O)[nH]1", "viability (% of DMSO)": "107% [at 23.2 µM] (inactive)"}, {"smiles": "c1ccc(CNc2nc(N3CCOc4ccccc43)nc3c2CCCC3)cc1", "viability (% of DMSO)": "140% (inactive)"}, {"smiles": "OC(c1cc(C(F)(F)F)nc2c(C(F)(F)F)cccc12)C1CCCCN1", "note": "(stereo not given)", "Potency": "10.5 µM (active)"}, {"smiles": "O=C(Nc1cccc(C(F)(F)F)c1)Nc1cc(S(=O)(=O)NC2CC2)ccc1-c1ccsc1", "Potency": "18.7 µM (active)"}, {"smiles": "Cc1cnc(Nc2cccc(CN3CCOCC3)c2)nc1Nc1cccc(S(=O)(=O)NC(C)(C)C)c1", "Potency": "1.05 µM (active)"}, {"smiles": "CN1CCC(COc2cnc(-c3cccc(Cn4nc(-c5cccc(C#N)c5)ccc4=O)c3)nc2)CC1", "Potency": "0.059 µM (active)"}, {"smiles": "CN(C)CCOc1ccc(C(=C(CCCl)c2ccccc2)c2ccccc2)cc1", "Potency": "5.9 µM (active)"}]}]}
